ATXN2 expr inh: Primary qHTS for Inhibitors of ATXN expression; HEK-293 ATXN2-luciferase reporter, luminescence, 24 h; Potency, µM (titrated, usually from 57 µM), most hits filed as inhibitors; 360,000 compounds, 0.72% hits; AID 1745845, 2022; note: nearly all actives have a fitted effect of over 55% in size
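ATXN2-luciferase reporter cells (luciferase flanked by upstream and downstream ATXN2 gene portions) were treated 24 h at 37 °C with compounds at up to 57 uM. SteadyGlo luminescence gave expression; GF-AFC fluorescence gave viability.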
ATXN viability: Viability Counterscreen for Primary qHTS for Inhibitors of ATXN expression; S2 cells (HEK-293 line with an ATXN2-luciferase reporter) viability, CellTiter-Fluor protease fluorescence, 24 h; Potency, µM (titrated, usually from 56.7 µM), actives largely listed as cytotoxic; 400,000 compounds, 0.49% hits; note: nearly all actives have a fitted effect of over 40% in size
HepG2 tox: qHTS for Inhibitors of TGF-b: Cytotox Counterscreen. HepG2 CAGA-GFP viability, ATP luminescence, 18 h. Potency, µM (highest dose often 46.1 µM), hits mostly cytotoxic. 410,000 compounds, 0.76% hits. AID 588856, 2011
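CellTiter-Glo luminescence gave cytotoxicity after 18 hours at 37 degrees C. The cells were HepG2 CAGA-GFP in 1% FBS DMEM, stimulated with 500 pg/mL TGF-beta after compound addition. %Activity was normalised to no-cell wells (complete cell-killing) and DMSO (no toxicity), and curves were fitted and classified.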
TDP1 cell noCPT: qHTS for Inhibitors of human tyrosyl-DNA phosphodiesterase 1 (TDP1): qHTS in cells in absence of CPT. DT40 Tdp1-/- hTDP1 cells, no CPT, ATP luminescence, 48 h. Potency, µM (doses to about 46.2 µM), most hits filed as inhibitors. 420,000 compounds, 15% hits. AID 686978, 2013; note: nearly all actives have a fitted effect of over 55% in size
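Camptothecin absent (DMSO only). Human TDP1-complemented DT40 knockout cells, 400 cells/well, 37 °C for minimum 48 hr; ATP measured via CellTiter-Glo, 30 min dark incubation, luminescence.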
TDP1 cell CPT: qHTS for Inhibitors of human tyrosyl-DNA phosphodiesterase 1 (TDP1): qHTS in cells in presence of CPT; Potency, µM (top dose mostly 46.2 µM), hits mostly inhibitors; 420,000 compounds, 12% hits; AID 686979, 2013; chicken DT40 Tdp1-/-;hTDP1 cells + 20 nM CPT, ATP luminescence, 48 h; note: nearly all actives have a fitted effect of over 55% in size
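Chicken DT40 Tdp1-/- cells complemented with human TDP1, 400 cells/well, exposed to compounds plus 20 nM camptothecin for at least 48 h at 37 C; viability read as ATP content by CellTiter-Glo luminescence.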
TGFb SMAD3 inh: qHTS for Inhibitors of TGF-b; HepG2 CAGA-GFP TGF-b/SMAD3 reporter, GFP fluorescence, 18 h; TGF-beta stimulated, 500 pg/mL final; Potency, µM (series often up to 46.1 µM), actives largely listed as inhibitors; 410,000 compounds, 1.2% hits; note: nearly all actives have a fitted effect of over 65% in size
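Inhibition was scored as loss of TGF-beta-induced (500 pg/mL final, 18 hours, 37 degrees C) GFP in HEPG2 cells carrying a CAGA-GFP reporter, in DMEM with 1% FBS. Well GFP was summed per cell; Activity was normalised to unstimulated and stimulated DMSO wells, then concentration-response fitting.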
Of the large screens only hits and unclear results are named; the others gave an inactive call; ! = not active in a repeat. Shown are actives, neighbours in structure and some others; about 17% of the full set was active somewhere. Calls come from the whole dose curve; as a rule, active = well fitted curve in the direction sought with a large enough effect; inconclusive = small, poorly fitted or top-dose-only effect, or another doubt; inactive = no such curve, though single readings can be large; an effect the other way counts as inactive or inconclusive.

COc1ccc(Cn2c(=O)[nH]c3cc(C(=O)Nc4ccccc4C)ccc32)cc1	none
Clc1ccc(OCc2cn3cccnc3n2)c2ncccc12	none
CCOC(=O)c1oc2nc(CC(C)C)c3c(c2c1N)CCCC3	TDP1 cell noCPT 23µM, TDP1 cell CPT 23µM, TGFb SMAD3 inh inconclusive
CCN1C(=O)C(C(=O)Nc2ccc(OC)cc2)C2CC1(C)Oc1ccccc12 (stereo not drawn)	TGFb SMAD3 inh inconclusive
CCOC(=O)C1=CCN(S(=O)(=O)c2ccc(F)cc2)C1c1ccccc1 (stereo not drawn)	TDP1 cell noCPT 20.6µM, TDP1 cell CPT inconclusive
Cc1nc2c(C(=O)O)cnn2c(C)c1Cc1ccccc1	none
Cc1ccc(C(=O)NCCC(C)C)cc1NC(=O)c1nsc2ccccc12	TDP1 cell noCPT inconclusive, TDP1 cell CPT 16µM, TGFb SMAD3 inh inconclusive (no result: ATXN viability)
N=c1n(CC(=O)c2ccc([N+](=O)[O-])cc2)c2ccccc2n1Cc1ccccc1Cl	ATXN2 expr inh inconclusive, ATXN viability inconclusive, TDP1 cell noCPT 2.9µM, TDP1 cell CPT 2.9µM
CCOC(=O)C(O)(NC(=O)c1cccnc1)C(F)(F)F (stereo not drawn)	none
Cc1ccc(C2CC(c3cccc(C)c3)n3ncnc3N2)cc1 (stereo not drawn)	TDP1 cell noCPT inconclusive, TDP1 cell CPT 15µM
CC[C@@H](C(=O)[C@@H](C)[C@@H](O)[C@H](C)CCc1ccc(C)c(O)c1C(=O)O)[C@H]1O[C@](CC)([C@H]2CC[C@](O)(CC)[C@H](C)O2)C[C@@H]1C	ATXN2 expr inh 20µM, ATXN viability 13µM, TDP1 cell noCPT 2.3µM, TDP1 cell CPT 2.6µM, TGFb SMAD3 inh 10µM
CCOC(=O)C1CCN(S(=O)(=O)c2ccc(Cl)s2)CC1	none
N[C@@H](Cc1cc(CP(=O)(O)O)cc(-c2ccccc2Cl)c1)C(=O)O	none (no result: ATXN2 expr inh, ATXN viability, HepG2 tox, TGFb SMAD3 inh)
CCC(C)NC(=O)Cn1cnc2sc(C)c(S(=O)(=O)N3CCN(c4ccccc4OC)CC3)c2c1=O (stereo not drawn)	none
COCC(C)n1c(SCc2cc(=O)n3cc(C)ccc3n2)nc2ccccc2c1=O (stereo not drawn)	TDP1 cell noCPT 10µM, TDP1 cell CPT inconclusive (no result: ATXN viability)
O=c1[nH][nH]c(=O)c2c1[nH]c(=S)n2Cc1ccccc1	none
Cc1ccc(C(=O)/C=C/c2cn(CC(O)CN3CCCCCC3)c3ccccc23)cc1 (stereo not drawn)	ATXN viability inconclusive, TDP1 cell noCPT 21µM, TDP1 cell CPT 12µM, TGFb SMAD3 inh inconclusive
C=CCn1c(SCC(=O)N2CCc3ccccc3C2)nc2sc(CC)cc2c1=O	TDP1 cell noCPT inconclusive, TDP1 cell CPT inconclusive
COc1ccc(OC)c(CNC(=O)Cn2nc(C)c3nn(-c4ccc(Cl)cc4)c(C)c3c2=O)c1	TDP1 cell noCPT 18µM, TDP1 cell CPT 23µM (no result: ATXN2 expr inh, ATXN viability)
CCN1CCN(C(=O)c2c(C)nn(-c3ccc(F)cc3)c2-n2cccc2)CC1	none (no result: TDP1 cell noCPT, TDP1 cell CPT)
CC(C)CN1CCC(=O)N(CCSc2ccc(Br)cc2)CC1	TDP1 cell noCPT inconclusive, TDP1 cell CPT 20.6µM, TGFb SMAD3 inh inconclusive
COc1ccc(C(CNC(=O)c2ccc(OC)c(S(=O)(=O)N3CCCC3)c2)N2CCCC2)cc1 (stereo not drawn)	none
CCOC(=O)c1cc(-c2ccc(F)cc2)n(CC(=O)NCc2cccnc2)c1C	none (no result: ATXN2 expr inh)
CCOc1ccc2c(c1)ncn2Cc1ccccc1	none
Cc1ccccc1-c1cc2c(c(OC3CCOC3)c1)OCCN(C(=O)Cn1cccn1)C2 (stereo not drawn)	none (no result: ATXN2 expr inh, HepG2 tox, TGFb SMAD3 inh)
O=C(O)C1C2C=CC(O2)C1C(=O)Nc1ccc(S(=O)(=O)N2CCc3ccccc32)cc1 (stereo not drawn)	none
Cn1cnnc1SCC(=O)c1c[nH]c2ccccc12	none
